The text below walks through data of PubChem BioAssay (NCATS).

Results filed as inconclusive are left out. Unmarked numbers belong to inactive results. Calls of active or inactive are those of the source. The call rests on the fitted dose curve; in most records, active means well fitted inhibition curve with a large enough effect; inconclusive means small, poorly fitted or top-dose-only effect; inactive means no such curve, though single readings can be large or run the other way.

This assay deals with Muscarinic acetylcholine receptor M1 (Rattus norvegicus) (UniProt P08482). The assay is described as follows: qHTS Assay for Antagonists of Acetylcholine Muscarinic M1 Receptor: Kinetic Measurement of Intracellular Calcium Response (AID 943). Further: nearly all actives have a fitted effect of over 75% in size. As to conditions: M1-expressing cells, kinetic intracellular calcium fluorescence; series mostly up to 35.3 µM; activity change, negative = inhibition: at the top concentration. The source says: NIH Molecular Libraries Screening Centers Network [MLSCN]
Chain of Muscarinic acetylcholine receptor M1 (Rattus norvegicus) (P08482 whole entry, looked up): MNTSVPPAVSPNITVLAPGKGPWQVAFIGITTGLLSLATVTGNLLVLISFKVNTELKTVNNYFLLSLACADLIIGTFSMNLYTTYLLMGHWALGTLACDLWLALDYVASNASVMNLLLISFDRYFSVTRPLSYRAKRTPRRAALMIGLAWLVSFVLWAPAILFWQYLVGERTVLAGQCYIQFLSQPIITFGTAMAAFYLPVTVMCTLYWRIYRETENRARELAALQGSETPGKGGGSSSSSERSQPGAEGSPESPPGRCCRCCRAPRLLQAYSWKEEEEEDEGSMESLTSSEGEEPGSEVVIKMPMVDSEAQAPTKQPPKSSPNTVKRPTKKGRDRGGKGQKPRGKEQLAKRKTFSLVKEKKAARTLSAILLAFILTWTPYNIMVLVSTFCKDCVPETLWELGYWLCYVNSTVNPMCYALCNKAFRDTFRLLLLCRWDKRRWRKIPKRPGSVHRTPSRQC
NIH Chemical Genomics Center [NCGC]
Acetylcholine muscarinic M1 receptor is a G-protein coupled receptor (GPCR) coupling to the Gq G protein. It is mainly expressed in brain and functionally related to the learning and memory processes. The agonists of this receptor have the potential for the treatment of Alzheimer's disease and cognitive impairments associated with Schizophrenia. Upon an activation of the M1 receptor, phosholipase C (PLC) is activated to produce inositol 1,4,5-trisphosphate (IP3) and diacyl glycerol (DAG) resulting in increase of intracellular free Ca2+ and activation of protein kinase C (PKC). The increase of intracellular calcium can be measured by the fluorescent calcium dyes, Fluo-3 and Fluo-4, using a fluorescence kinetic plate reader.
We have obtained a M1-CHO cell line transfected with rat acetylcholine M1 receptor and optimized a calcium assay with this cell line for compound screening as a counter-screen assay for other Gq-coupled GPCRs.
NCGC Assay Protocol Summary:
The CHO-M1 (CHO-M1) cell line transfected with the rat acetylcholine muscarinic M1 receptor was obtained from ATCC. The cells were maintained in call culture flasks with F12 Kaighn's media (Invitrogen) supplemented with 10 % FBS, 100 units/ml penicillin, 100 ug/ml streptomycin and 250 ug/ml geneticin (Invitrogen) at 37C, 5 % CO2 in a humidified atmosphere. At 90-95 % confluence, the cells were then detached in 15 ml […] % trypsin by 3 minutes incubation at 37C and centrifuged at 1000 RPM to remove the trypsin solution. The resulting cell pellet was resuspended in the cell freezing media containing 10 % DMSO (Invitrogen) at a density of 4 x 10^7 cells/ml. The aliquots of cells at 0.5 - 1 ml per vial were frozen down slowly at 1 degree C/min using a Cryo 1 degree C freezing container in the presence of isopropanol (Nalgene Nunc, Rochster, NY) overnight in a -80C freezer. The frozen cells were then transferred to liquid nitrogen for the storage up to one year.
The resuspended frozen cells were plated at 3 ul/well with 2000 cells in the black, tissue culture treated, clear bottom 1536-well plates. After overnight incubation at 37C, 5% CO2, 2.5 ul/well no-wash calcium dye (containing Fluo-4, BD Biosciences) were loaded and incubated at 37C, 5 % CO2 for 1 hour followed by a 10 min incubation with 20 nl compound in DMSO solution. The assay plates were then placed onto the kinetic fluorescence plate reader (FDSS-7000, Hamamatsu) for a measurement of the kinetic changes in intracellular free calcium. The basal fluorescence signal was measured for 6 times at 1 Hz followed by an addition of 1 ul of carbachol and continued 4 min measurement. The results were calculated as the maximal signal (peak) divided by the minimal signal (basal).
1536-well assay protocol:
(1) 3 ul/well containing 2000 M1-CHO cells in 1536 tissue culture treated black/clear bottom plate
(3) Add 1ul/well calcium dye (from no-wash calcium dye kit, BD Biosciences) containing […]
(4) Incubate 1 hour at 37C with 5% CO2
(5) Add 20 nl compound diluted in DMSO
(6) Incubate 10 minutes at the room temp
(7) Place the plate in FDSS-7000 instrument (Ex = 480 nm and […])
#- read the assay plate 6 times at 1 Hz for basal signal
#- add 1 ul/well EC80 carbachol (100 nM final)
#- continuously read the assay plate for 4 min at 1 Hz
Keywords: acetylcholine muscarinic M1 receptor, calcium kinetic assay, Fluo-4, high throughput screening, MLSMR, MLSCN, NIH Roadmap, qHTS and NCGC
Background: Quantitative high-throughput screening tests each substance at several concentrations.
Take `FC(F)(F)c1cc(CO[C@@H]2CCCN[C@H]2c2ccccc2)cc(C(F)(F)F)c1`: the “activity change, negative = inhibition” value was -30.5%.
As for `CN1CCN([C@@H]2Cc3ccccc3Sc3ccc(Cl)cc32)CC1`, the Potency was 1.78 µM (active).
As for `Cc1cc(C)c(/C=C2/C(=O)Nc3ccccc32)[nH]1`, the “activity change, negative = inhibition” value is 120%.
On to `O=C(O)[C@@H]1CCCN[C@H]1C(=O)O`, for which the “activity change, negative = inhibition” value is -3.62%.
The same measure, in the same setting: next, `O=C(O)C[C@@H]1CCCc2ccccc2[C@H]1O`: -24.9%.
On the same count and under the same terms, with `O=C1[C@@H]2C=CC=CC2=NC(=S)N1CCN1CCC(=C(c2ccc(F)cc2)c2ccc(F)cc2)CC1` the figure was -54.3%.
For `CCCCCCCCCCCCCCCCCC(=O)NC[C@@H](COP(=O)([O-])OCC[N+](C)(C)C)OCC`, the Potency is 7.08 µM (active).
Still for that read-out and setting: next, `CCCCCCCCCCCCCCCCCC(=O)O[C@H](CC(=O)O)C[N+](C)(C)C`: 1 µM (active); `COC(=O)C1=C(C)NC(C)=C(C(=O)OCCN(C)Cc2ccccc2)[C@@H]1c1cccc([N+](=O)[O-])c1`: 3.16 µM (active).
In the case of `N#C[C@@H](Cc1ccc(O)c(O)c1)C(=O)N1CCc2ccccc21`, the “activity change, negative = inhibition” value was 113%.
Regarding `CCCCCC[C@@H]([C@H](C)O)n1cnc2c(N)ncnc21`, the “activity change, negative = inhibition” value was -43.7%.
As to `CCCCCCCCCC(=O)N[C@@H](CN1CCOCC1)[C@@H](O)c1ccccc1`, the “activity change, negative = inhibition” value was -43.7%.
The same measure, in the same setting: next, `CCCCC[C@H](O)CCCC(=O)O`: -34.3%.
Turning to `COc1cccc2c1[C@@H]1CN(CCCCn3c(=O)[nH]c4c(sc5ncc(-c6ccccc6)nc54)c3=O)C[C@H]1CO2`, the Potency is 11.2 µM (active).
On to `CCCN(CCc1ccccc1)[C@H]1CCc2c(O)cccc2C1`, for which the Potency is 0.501 µM (active).
`Nc1ncnc2c1ncn2[C@@H]1O[C@@H](CO)[C@H](O)[C@@H]1O`: the “activity change, negative = inhibition” value was -13.2%.
`CN(C)CCCO[C@H]1[C@H]([C@H](O)CO)O[C@H]2OC(C)(C)O[C@@H]21`: the “activity change, negative = inhibition” value was -26.4%.
For `CCCCC[C@H](O)c1cccc(OCc2ccc3ccccc3n2)c1`, the “activity change, negative = inhibition” value is -30.2%.
`CCNC(=O)[C@@H]1O[C@@H](n2cnc3c(N)nc(NCCc4ccc(CCC(=O)O)cc4)nc32)[C@H](O)[C@@H]1O`: the “activity change, negative = inhibition” value was 4.27%.
Turning to `CNCC[C@H](Oc1ccccc1C)c1ccccc1`, the Potency is 11.2 µM (active).
Take `OC[C@@H]1O[C@@H](n2cnc3cncnc32)[C@@H](O)[C@H]1O`: the “activity change, negative = inhibition” value was -27.4%.
The same measure, in the same setting: with `O=C(/C=C\c1ccc(O)cc1)c1ccc(O)cc1O` the figure was -34.2%; with `NC[C@@H]1O[C@@H](O[C@H]2[C@@H](O)[C@H](O[C@@H]3[C@H](O)[C@H](N)C[C@H](N)[C@H]3O[C@@H]3O[C@@H](CO)[C@H](O)[C@H](O)[C@@H]3N)O[C@H]2CO)[C@H](N)[C@H](O)[C@@H]1O`, -29.2%.
On to `CC1CCN(CC[C@@H]2CCCN2S(=O)(=O)c2cccc(O)c2)CC1`, for which the Potency is 14.1 µM (active).
For `O[Si@](CCCN1CCCCC1)(c1ccc(F)cc1)C1CCCCC1`, the Potency is 0.178 µM (active).
With `O=c1[nH]c(=O)n([C@H]2C[C@H](O)[C@H](CO)O2)cc1/C=C\Br`, the “activity change, negative = inhibition” value is 0.0961%.
